Where a name gives a salt, the structure may show the parent alone. ± gives the standard deviation of the averaged measurements.
Key:
Test in all cases: growth (OD600 after 10 h); higher = more growth (less inhibition)
[1] = tested on: E. coli TESEC Alr+ wild-type control; settings: compound 0.1 mM; raw OD600 reference: median of DMSO wells 0.241, cell-free background 0.041
Description: (§1)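 TESEC Mtb Alr E. coli, or the Alr+ wild-type control, in 384-well plates with Prestwick library compounds at 0.1 mM and 1% DMSO, across arabinose induction levels of 1E3 to 1E7 nM. Growth is read as OD600 after 10 h at 37 °C in triplicate biological replicates.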

[2] = tested on: E. coli TESEC Mtb Alr; settings: compound 0.1 mM
Description: as §1

[3] = tested on: E. coli TESEC Mtb Asd; settings: compound 0.1 mM
Description: (§2)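 TESEC E. coli strains in which the native enzyme is deleted and replaced by arabinose-inducible Mtb Asd, DapB, CysH or TrpD, each grown in its selective medium. Strains were screened against the Prestwick library at 0.1 mM and 1% DMSO in 384-well format at low and high arabinose induction. Growth is read as OD600 after 10 h in triplicate.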

[4] = tested on: E. coli TESEC Mtb DapB; settings: compound 0.1 mM
Description: as §2

[5] = tested on: E. coli TESEC Alr+ wild-type control; settings: compound 0.1 mM; raw OD600 reference: median of DMSO wells 0.49, cell-free background 0.052
Description: (§3)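 TESEC Mtb Alr E. coli (ΔaraC ΔtolC ΔentC Δalr ΔdadX, arabinose-inducible Mtb Alr) or the Alr+ wild-type control strain, grown in defined M9-fructose medium without D-alanine in 96-well plates with Prestwick library compounds at 0.1 mM and 1% DMSO. Low Alr induction is 0.1 µM arabinose and high induction is 10 mM arabinose.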

[6] = tested on: E. coli TESEC Mtb Alr; settings: compound 0.1 mM; remark: listed apart in the source
Description: as §3

[7] = arabinose 1000 nM, raw OD600 reference: median of DMSO wells 0.294, cell-free background 0.041
[8] = arabinose 10000 nM, raw OD600 reference: median of DMSO wells 0.264, cell-free background 0.041
[9] = arabinose 100000 nM, raw OD600 reference: median of DMSO wells 0.201, cell-free background 0.041
[10] = arabinose 1000000 nM, raw OD600 reference: median of DMSO wells 0.193, cell-free background 0.041
[11] = arabinose 10000000 nM, raw OD600 reference: median of DMSO wells 0.146, cell-free background 0.041
[12] = arabinose induction (level): High, raw OD600 reference: median of DMSO wells 0.331, cell-free background 0.041
[13] = arabinose induction (level): Low, raw OD600 reference: median of DMSO wells 0.417, cell-free background 0.041
[14] = arabinose induction (level): High, raw OD600 reference: median of DMSO wells […], cell-free background 0.041
[15] = arabinose induction (level): Low, raw OD600 reference: median of DMSO wells 0.227, cell-free background 0.041
[16] = arabinose 100 nM, raw OD600 reference: median of DMSO wells 0.413, cell-free background 0.052
[17] = arabinose 10000000 nM, raw OD600 reference: median of DMSO wells […], cell-free background 0.052

| Compound | growth [1] | growth [2, 7] | growth [2, 8] | growth [2, 9] | growth [2, 10] | growth [2, 11] | growth [3, 12] | growth [3, 13] | growth [4, 14] | growth [4, 15] | growth [5] | growth [6, 16] | growth [6, 17] |
| --- | --- | --- | --- | --- | --- | --- | --- | --- | --- | --- | --- | --- | --- |
| O=C1C(O)=C(O)C(=O)C(O)=C1O [Tetrahydroxy-1,4-quinone hydrate] | 0.231 ± 0.0052 | 0.29 ± 0.02 | 0.275 ± 0.0064 | 0.19 ± 0.018 | 0.1568 ± 0.0015 | 0.142 ± 0.0053 | 0.349 ± 0.089 | 0.427 ± 0.082 | 0.206 ± 0.021 | 0.226 ± 0.0024 | 0.5 ± 0.021 | 0.399 ± 0.012 | 0.333 ± 0.0084 |
| CCCCOc1cc(C(=O)OCCN(CC)CC)ccc1N [Benoxinate hydrochloride] | 0.206 ± 0.0046 | 0.256 ± 0.016 | 0.25 ± 0.0055 | 0.177 ± 0.015 | 0.1482 ± 0.00091 | 0.143 ± 0.0029 | 0.27 ± 0.12 | 0.451 ± 0.059 | 0.183 ± 0.016 | 0.21 ± 0.036 | 0.476 ± 0.024 | 0.4124 ± 0.0014 | 0.33 ± 0.011 |
| CCCCNc1c(C(=O)OCC)c(C)nc2c1cnn2CC [Tracazolate hydrochloride] | 0.15 ± 0.017 | 0.203 ± 0.049 | 0.13 ± 0.037 | 0.197 ± 0.051 | 0.077 ± 0.031 | 0.168 ± 0.031 | 0.165 ± 0.017 | 0.179 ± 0.014 | 0.156 ± 0.0092 | 0.194 ± 0.0047 | 0.335 ± 0.024 | 0.366 ± 0.0077 | 0.186 ± 0.042 |
| O=P(O)(O)C(O)(Cc1cccnc1)P(=O)(O)O [Risedronic acid monohydrate] | 0.247 ± 0.0087 | 0.2984 ± 0.0028 | 0.265 ± 0.0074 | 0.191 ± 0.0063 | 0.196 ± 0.0097 | 0.156 ± 0.0062 | 0.278 ± 0.053 | 0.376 ± 0.05 | 0.192 ± 0.014 | 0.26 ± 0.052 | 0.608 ± 0.083 | 0.426 ± 0.015 | 0.277 ± 0.011 |
| COc1ccc([C@@H]2Sc3ccccc3N(CCN(C)C)C(=O)[C@@H]2OC(C)=O)cc1 [Diltiazem hydrochloride] | 0.184 ± 0.0078 | 0.239 ± 0.01 | 0.274 ± 0.014 | 0.175 ± 0.0049 | 0.139 ± 0.0028 | 0.139 ± 0.0037 | 0.248 ± 0.063 | 0.434 ± 0.098 | 0.184 ± 0.035 | 0.211 ± 0.056 | 0.476 ± 0.011 | 0.413 ± 0.0022 | 0.3 ± 0.013 |
| CC(=O)[C@H]1CC[C@H]2[C@@H]3CCC4=CC(=O)CC[C@]4(C)[C@H]3CC[C@]12C [Progesterone] | 0.139 ± 0.0043 | 0.175 ± 0.01 | 0.234 ± 0.01 | 0.145 ± 0.015 | 0.117 ± 0.0027 | 0.15 ± 0.012 | 0.143 ± 0.0076 | 0.219 ± 0.012 | 0.178 ± 0.015 | 0.182 ± 0.013 | 0.101 ± 0.0049 | 0.292 ± 0.059 | 0.0648 ± 0.0061 |
| CC(C)(C)NC[C@H](O)COc1cccc2c1CCCC2=O [(-) -Levobunolol hydrochloride] | 0.227 ± 0.022 | 0.295 ± 0.0092 | 0.253 ± 0.0095 | 0.189 ± 0.0065 | 0.1733 ± 0.0014 | 0.141 ± 0.0056 | 0.401 ± 0.085 | 0.428 ± 0.059 | 0.203 ± 0.0036 | 0.221 ± 0.019 | 0.613 ± 0.048 | 0.403 ± 0.013 | 0.334 ± 0.0023 |
| CN(C)C(=N)NC(=N)N [Metformin hydrochloride] | 0.253 ± 0.0099 | 0.281 ± 0.026 | 0.258 ± 0.0057 | 0.238 ± 0.03 | 0.178 ± 0.0068 | 0.145 ± 0.0029 | 0.372 ± 0.032 | 0.404 ± 0.032 | 0.218 ± 0.037 | 0.235 ± 0.043 | 0.447 ± 0.052 | 0.404 ± 0.015 | 0.349 ± 0.032 |
| O=C1c2ccccc2S(=O)(=O)N1CCCCN1CCN(c2ncccn2)CC1 [Ipsapirone] | 0.206 ± 0.0034 | 0.256 ± 0.015 | 0.249 ± 0.0074 | 0.171 ± 0.0059 | 0.154 ± 0.007 | 0.141 ± 0.0076 | 0.226 ± 0.048 | 0.389 ± 0.064 | 0.205 ± 0.026 | 0.221 ± 0.021 | 0.551 ± 0.04 | 0.4 ± 0.0047 | 0.313 ± 0.012 |
| COc1ccccc1O [Guaiacol] | 0.255 ± 0.0046 | 0.314 ± 0.0073 | 0.2742 ± 0.0019 | 0.192 ± 0.012 | 0.203 ± 0.012 | 0.135 ± 0.0042 | 0.212 ± 0.031 | 0.364 ± 0.063 | 0.19 ± 0.008 | 0.202 ± 0.028 | 0.558 ± 0.079 | 0.407 ± 0.016 | 0.356 ± 0.009 |
| C#C[C@]1(O)CC[C@H]2[C@@H]3CCC4=Cc5oncc5C[C@]4(C)[C@H]3CC[C@@]21C [Danazol] | 0.154 ± 0.027 | 0.168 ± 0.026 | 0.174 ± 0.022 | 0.152 ± 0.012 | 0.125 ± 0.0017 | 0.152 ± 0.0057 | 0.295 ± 0.075 | 0.277 ± 0.022 | 0.169 ± 0.0079 | 0.176 ± 0.0079 | 0.46 ± 0.05 | 0.4015 ± 0.0024 | 0.309 ± 0.026 |
| CC[N+](CC)(CC(=O)Nc1c(C)cccc1C)Cc1ccccc1 [Denatonium benzoate] | 0.216 ± 0.0039 | 0.27 ± 0.0093 | 0.254 ± 0.006 | 0.182 ± 0.034 | 0.173 ± 0.014 | 0.132 ± 0.0092 | 0.401 ± 0.018 | 0.46 ± 0.0089 | 0.189 ± 0.015 | 0.224 ± 0.024 | 0.439 ± 0.016 | 0.402 ± 0.018 | 0.338 ± 0.02 |
| COc1ccc(C2CNC(=O)C2)cc1OC1CCCC1 (stereo not drawn) [Rolipram] | 0.209 ± 0.0078 | 0.275 ± 0.012 | 0.29 ± 0.0047 | 0.177 ± 0.0086 | 0.198 ± 0.012 | 0.14 ± 0.0022 | 0.373 ± 0.044 | 0.425 ± 0.047 | 0.211 ± 0.0056 | 0.217 ± 0.0081 | 0.623 ± 0.011 | 0.4 ± 0.013 | 0.311 ± 0.019 |
| CS(=O)(=O)Nc1ccc([N+](=O)[O-])cc1Oc1ccccc1 [Nimesulide] | 0.1929 ± 0.00095 | 0.206 ± 0.0095 | 0.247 ± 0.0073 | 0.149 ± 0.0051 | 0.137 ± 0.0025 | 0.139 ± 0.0087 | 0.272 ± 0.088 | 0.329 ± 0.056 | 0.201 ± 0.0065 | 0.248 ± 0.091 | 0.3996 ± 0.002 | 0.359 ± 0.026 | 0.286 ± 0.01 |
| C[C@](N)(Cc1ccc(O)c(O)c1)C(=O)O [Methyldopa (L,-)] | 0.241 ± 0.011 | 0.298 ± 0.0073 | 0.27 ± 0.0043 | 0.24 ± 0.021 | 0.188 ± 0.017 | 0.146 ± 0.0063 | 0.356 ± 0.044 | 0.458 ± 0.041 | 0.187 ± 0.0082 | 0.226 ± 0.022 | 0.508 ± 0.05 | 0.411 ± 0.015 | 0.345 ± 0.026 |
| CC(CNC1CCCCC1)OC(=O)c1ccccc1 (stereo not drawn) [Hexylcaine hydrochloride] | 0.242 ± 0.016 | 0.303 ± 0.0092 | 0.273 ± 0.0072 | 0.191 ± 0.0085 | 0.173 ± 0.0098 | 0.1577 ± 0.0015 | 0.452 ± 0.026 | 0.489 ± 0.039 | 0.2 ± 0.027 | 0.233 ± 0.024 | 0.552 ± 0.022 | 0.409 ± 0.016 | 0.309 ± 0.0087 |
